Screening results deposited in PubChem BioAssay by National Center for Advancing Translational Sciences (NCATS).
Rows were chosen to be rich in hits. Some 1.4% of all compounds tested hit in one or more screens of this group.
NS1 inh = blocks influenza NS1 protein function. Potency, µM (top dose mostly 46.1 µM), without a hit: at the highest dose activity, positive = more growth. 270,000 compounds, 0.4% hits; calls by dose curve; note: actives are rising curves; nearly all actives have a fitted effect of over 50% in size
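In this qHTS, NS1 from influenza A is expressed in budding yeast, where it slows growth. Cells are switched from glucose to 2% galactose medium (pH 6.0, -URA), treated with compound, and growth recovery is read at OD600.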
AmpC inh detg = blocks E. coli AmpC beta-lactamase in detergent assay | Potency, µM (top dose mostly 114 µM), for inactives: top-dose activity change, negative = inhibition, hits mostly inhibitors | AmpC hydrolysis of nitrocefin, absorbance 480 nm, 0.01% Triton | AID 485294 | 370,000 compounds, 0.041% hits;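 note: 0% = no-compound wells and -100% = no-enzyme wells; nearly all actives have a fitted effect of over 25% in size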
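AmpC (5.3 nM in the dispensed reagent) in 20 mM phosphate pH 7.0 with 0.01% (detergent screen) or 0.0001% Triton X-100 was preincubated with compounds for 15 min at room temperature. Nitrocefin was then added from an 800 uM solution, and hydrolysis was followed at 480 nm.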
SARS PLpro yeast = blocks SARS-CoV papain-like protease in a yeast assay; S. cerevisiae expressing SARS-CoV PLpro, growth rescue; Potency, µM (top dose mostly 32.9 µM), for inactives: at the highest dose activity, positive = growth rescue, hits mostly activators; 330,000 compounds, 0.19% hits; AID 485353; calls by dose curve; note: 0% is about no effect; nearly all actives have a fitted effect of over 55% in size
Giardia FBPA inh = blocks Giardia fructose-bisphosphate aldolase activity. A8B2U2. purified Giardia FBPA. Potency, µM (highest dose often 59.6 µM), for the others: at the top dose activity, negative = inhibition, most hits filed as inhibitors. 290,000 compounds, 0.71% hits. AID 2451; note: % is set by controls: 0 for no effect and ±100 for the full control effect; nearly all actives have a fitted effect of over 55% in size
Target sequence (A8B2U2 whole entry, looked up): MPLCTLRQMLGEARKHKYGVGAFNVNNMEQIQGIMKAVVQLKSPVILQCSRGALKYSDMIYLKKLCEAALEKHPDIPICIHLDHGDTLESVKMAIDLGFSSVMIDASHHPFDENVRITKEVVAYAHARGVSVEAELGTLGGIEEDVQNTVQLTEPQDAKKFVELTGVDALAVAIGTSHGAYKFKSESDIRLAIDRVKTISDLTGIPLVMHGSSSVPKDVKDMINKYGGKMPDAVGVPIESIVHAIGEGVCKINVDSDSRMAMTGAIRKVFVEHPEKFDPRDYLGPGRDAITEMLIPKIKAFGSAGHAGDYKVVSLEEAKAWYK
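40 nM FBPA preincubated 10 min at RT with compound (up to 57.5 uM final), then substrate plus GAPDH/TPI/NAD/arsenate coupling and diaphorase/resazurin added. Fluorescence read after 20 min at RT, 525/598 nm.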
AmpC no deterg = AmpC beta-lactamase inhibition without detergent | AmpC nitrocefin hydrolysis, absorbance 480 nm, 0.0001% Triton | Potency, µM (titrated, usually from 57.1 µM), for inactives: top-dose activity change, negative = inhibition, usual class: inhibitors | 330,000 compounds, 0.52% hits | AID 485341;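 note: plate controls were no compound for no effect and no enzyme for full effect; nearly all actives have a fitted effect of over 20% in size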
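20 mM phosphate pH 7.0 + 0.01% (detergent screen) or 0.0001% Triton X-100; 5.3 nM AmpC reagent; cpd preinc 15 min RT; nitrocefin (800 uM stock) to start; A480 q20 s × 4 min; Activity was normalised to no-enzyme and no-compound control wells.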
Starred values were filed as active, the others as inactive; ? = inconclusive; nt = no result given; [ ] = remark or other dose. Unless noted, calls come from the whole dose curve; as a rule, active = well fitted curve in the direction sought with a large enough effect; inconclusive = small, poorly fitted or top-dose-only effect, or another doubt; inactive = no such curve, though single readings can be large; an effect the other way counts as inactive or inconclusive. Potency is the fitted concentration of half-maximal effect.

SMILES | NS1 inh | AmpC inh detg | SARS PLpro yeast | Giardia FBPA inh | AmpC no deterg
Cc1ccc(S(=O)(=O)NCCc2ccncc2)cc1C | nt | -4% | -1% | 9% | -4%
Cc1nnc(SCC(=O)NC(=O)NCc2ccco2)n1Cc1ccccc1 | 5% | -5% | 5% | -3% | -13%
NC(N)=NS(=O)(=O)c1ccc(NC(=S)NC(=O)Cc2ccc(Cl)cc2)cc1 | -6% | ? | 4% | -25% | 10µM*
COc1ccc(CCNCc2ccccc2)cc1 | ? | -7% | 2% | ? | -20%
O=C(Nc1ccc(F)cc1)C1C2CCC3C(CCC21)C3(Cl)Cl (stereo not given) | -11% | 3% | -9% | -3% | 14µM*
COc1ccc(N2CCN(CC(O)COC(c3ccccc3)c3ccccc3)CC2)cc1 (stereo not given) | -16% | -6% | -2% | -1% | 89%
Cc1ccc(CCNC(=O)C2CCN(S(=O)(=O)c3c(C)nn(C)c3C)CC2)cc1 | -9% | ? | -3% | 2% | 2.5µM*
CC(NC(=O)NCCCn1ccnc1)(C(F)(F)F)C(F)(F)F | 9% | -15% | 4% | -1% | 0%
Cc1ccc(/C=C/c2onc(C)c2S(=O)(=O)N2CCC(C(=O)Nc3cccc(C#N)c3)CC2)cc1 | nt | 1% | nt | nt | nt
CCOc1ccc(-c2c(C)nn3c(C)c(C(=O)NC(C)c4ccccc4)cnc23)cc1OCC (stereo not given) | nt | 19% | nt | nt | nt
C=C1c2cccc(O)c2C(=O)C2C(=O)[C@]3(O)C(=O)C(C(N)=O)C(=O)[C@@H](N(C)C)[C@@H]3[C@@H](O)[C@H]12 (stereo not given in full) | nt | nt | 17% | nt | 8.9µM*
CC(=O)OC1=Cc2c(ccc3ccc(=O)oc23)OC1(C)C | 9% | -7% | -4% | 0% | -11%
CC(C)Oc1ccc(C(=O)NC(=S)N2CCOCC2)cc1 | -11% | ? | 26% | ? | -19%
O=C(CSc1nc2nn(-c3ccccc3)c(=O)c-2c2n1CCCCC2)Nc1ccc(F)c(F)c1 | nt | nt | -4% | nt | 10µM*
COc1ccc(CNC(=O)CSc2nnc(C)s2)cc1 | 0% | -8% | 11% | -1% | -12%
CCOc1ccc(NC(=O)CSc2ccc(-c3ccccn3)nn2)cc1 | -3% | -4% | 7.9µM* | 5% | -10%
Cc1onc(-c2c(F)cccc2Cl)c1C(=O)N[C@@H]1C(=O)N2C(C(=O)O)C(C)(C)S[C@H]12 (stereo not given in full) | nt | 2.5µM* | nt | nt | nt
CCOc1cc(CNc2ccc(O)cc2)cc(Br)c1OCc1ccccc1F | -26% | 1% | -22% | ? | 4µM*
COc1cc(C(=O)NNC(=O)NC2CCCCC2)cc(OC)c1OC | 4% | 1% | 0% | 0% | 0.25µM*
COc1cc2[nH]c(Cl)c([N+](=O)[O-])c2cc1OC | 8% | -6% | 9% | 5µM* | -4%
O=C(/C=C/c1ccco1)c1ccc(NC(=O)C23CC4CC(CC(C4)C2)C3)cc1 | ? | 0% | -16% | -7% | 18µM*
O=C(N/N=C/c1ccco1)C1(O)c2ccccc2-c2ccccc21 | -53% | 2% | 1% | -1% | -11%
Cc1ccccc1NC(=S)NC(=O)/C=C/c1ccco1 | 27% | -3% | 5% | -29% | 5.6µM*
CCS(=O)(=O)c1ccc2oc(SCC(=O)NCCc3ccc(OC)cc3)nc2c1 | -5% | 3% | 0% | -3% | -15%
COc1cc(/C=N/NC(=O)c2cc(-c3cccn3C)n[nH]2)cc(OC)c1OC | 9% | ? | 7% | 0% | -30%
SMILES | NS1 inh | AmpC inh detg | SARS PLpro yeast | Giardia FBPA inh | AmpC no deterg
O=C(NCC1CCCCC1)c1cc2ccccc2cc1O | -34% | 2% | -24% | nt | 14µM*
CCCOc1ccc(N2C(=O)CC(N3CC=C(c4ccccc4)CC3)C2=O)cc1 (stereo not given) | -6% | -2% | -6% | -1% | -7%[2.29 µM]
CN(C)S(=O)(=O)c1cc(NC(=O)CSc2nn(-c3ccc(Cl)cc3)c(=S)s2)ccc1Cl | ? | ? | ? | 0% | 14µM*
Brc1cc2[nH]cnc2c2ccccc12 | -85% | 0% | -16% | 18µM* | -7%
O=C1c2ccccc2NC(c2ccc(-c3ccc(F)cc3)o2)N1O (stereo not given) | nt | 2% | 8% | nt | -27%
O=C1CCCc2cc(S(=O)(=O)N3CCC(C(=O)NCc4ccccc4)CC3)ccc2N1 | -7% | -1% | -1% | -1% | -3%
N#Cc1ccc(N2C(=O)[C@@H]3C(C(=O)c4ccc5ccccc5n4)=NN[C@@H]3C2=O)cc1 | 2% | -9% | -38% | -12% | -52%
Cc1ccccc1NS(=O)(=O)c1cc(C(=O)NCCSC2CCCCC2)ccc1C | ? | -3% | -4% | -3% | 1.3µM*
CCOC(=O)c1c(C)oc2c1c1c(c3ccccc32)OCN(Cc2cccnc2)C1 | -19% | 8% | -21% | 5µM* | 128%
